Sampled rows, rich in hits. Any-hit rate of the full collection: about 6%.
D1 PAM = human D1 dopamine receptor positive modulation. HEK293 TREx D1 cells, calcium flux, dopamine EC20 potentiation. potentiation, % at 10 µM. 360,000 tested, 0.036% active. AID 504651; in the data active = potentiation above about 30%; also: 0% is about no effect
DRD3 antagonist = blocks the human D3 dopamine receptor; P35462; D3R cells, DiscoveRx beta-arrestin luminescence, antagonist mode; active compounds read low; max response, negative = inhibition, %; 360,000 tested, 2.5% active; AID 652054; in the data active = max response below about -50%; also: % is scaled to controls: 0 for no effect and ±100 for the full control effect
Target sequence (P35462 whole entry, looked up): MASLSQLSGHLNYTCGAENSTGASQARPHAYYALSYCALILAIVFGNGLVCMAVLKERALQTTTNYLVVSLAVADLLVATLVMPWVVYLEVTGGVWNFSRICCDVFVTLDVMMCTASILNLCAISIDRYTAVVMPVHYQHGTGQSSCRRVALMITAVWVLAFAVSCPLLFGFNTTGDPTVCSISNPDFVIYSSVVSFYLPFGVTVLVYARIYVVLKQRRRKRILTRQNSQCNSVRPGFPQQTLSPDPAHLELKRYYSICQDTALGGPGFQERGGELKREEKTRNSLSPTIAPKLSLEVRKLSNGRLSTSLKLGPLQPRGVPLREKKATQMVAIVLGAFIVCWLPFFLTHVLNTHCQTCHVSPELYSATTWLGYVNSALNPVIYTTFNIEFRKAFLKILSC
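Cells plated overnight at 1500 cells/well, then exposed to library compounds with dopamine controls for 90 minutes at 37 degrees C. DiscoveRx reagent added for 30–60 minutes at room temperature; luminescence read, quantitative HTS format.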
DRD3 agonist = activates the human D3 dopamine receptor; P35462; D3R DiscoveRx beta-arrestin cells, luminescence, 90 min; max activation, %; 410,000 tested, 0.58% active; AID 652048; in the data active = max activation above about 30%; also: 0% is about no effect
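Agonist mode: compounds and dopamine controls were applied to plated cells for 90 min at 37 degrees C after an overnight attachment at 1500 cells/well. Luminescent read-out followed 30 - 60 minutes at room temperature with DiscoveRx detection reagent.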
D1 ag = human D1 receptor agonism. P21728. HEK293 T-REx D1 cells, calcium flux, agonist mode. activation, % at 2 µM. 360,000 tested, 1% active. AID 504660; in the data active = activation above about 30%; also: 0% is about no effect
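Tetracycline-induced HEK293 TREx D1 cells, force-coupled to calcium signalling, were dye-loaded with a no-wash calcium kit. Compound was pin-added after a 10 s baseline. Fluorescence was read kinetically at 1 cycle/s for 180 s, with calcium rises flagged as agonism.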
D1 antag = human D1 dopamine receptor antagonism. P21728. HEK293 TREx D1 cells, calcium flux, dopamine EC80; active compounds read low. activity change, negative = inhibition, % at 10 µM. 360,000 tested, 3.2% active. AID 504652; in the data active = activity change below about -30%; also: % is scaled to controls: 0 for no effect and ±100 for the full control effect
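Antagonism measured as reduced calcium response to an EC80 dopamine addition following 180 s compound pre-read; cells were inducible HEK293 Trex D1 plated overnight at 30 C, read kinetically at 1 cycle/sec.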
An asterisk follows results filed as active; ! = repeats disagree.

For O=C(c1ccc(OC2CCN(CCc3ccccc3)CC2)cc1)N1CCC[C@H]1CO the results were D1 PAM -4.8, DRD3 antagonist -17.9, DRD3 agonist -21.0, D1 ag 0.2 and D1 antag -78.5*.
For COc1ccc(CCNC(=O)Cn2c(=O)n(-c3cc(OC)c(OC)c(OC)c3)c(=O)c3ccccc32)cc1OC the results were D1 PAM 0.2, DRD3 agonist -1.9, D1 ag 1.2 and D1 antag 1.1.
Cc1ccc2[nH]c3c(N4CCN(Cc5ccccc5)CC4)ncnc3c2c1 was read as D1 PAM 2.9, DRD3 antagonist -14.2, DRD3 agonist 4.8, D1 ag 4.8 and D1 antag -36.7*.
For COc1ccccc1NC(=O)Cn1c(=O)n(Cc2ccc3c(c2)OCO3)c(=O)c2oc3ccccc3c21 the results were D1 PAM -0.3, DRD3 agonist -8.8, D1 ag 1.3 and D1 antag -7.5.
`CCn1ncc([C@@H]2C[C@H]3CN(Cc4cccc(Cl)c4)C(=O)[C@]34CCCN24)c1C` gave D1 PAM 4.1, DRD3 antagonist -12.1, DRD3 agonist -5.3, D1 ag 0.8 and D1 antag 1.6.
`Cc1ccc(OCC(=O)Nc2ccc(N3CCCC3)cc2)cc1C` gave D1 PAM -9.7, DRD3 antagonist -9.2, DRD3 agonist -3.7, D1 ag -0.2 and D1 antag 7.8.
Screening CC(C)c1ccc(NC(=O)CSc2nc(=O)n(Cc3ccccn3)c3c2CCC3)cc1 returned D1 PAM 1.5, DRD3 agonist -6.5 and D1 ag -1.1.
`Nc1cc(C(=O)O)c(N)c2c1C(=O)c1ccccc1C2=O` gave D1 PAM 0.7, DRD3 antagonist -55.0*, DRD3 agonist -7.9, D1 ag 4.5 and D1 antag -10.8.
`CCN(CC)c1ccc(/C=C2\CCC(/C=N/NC(=O)c3ccc(=O)n(C)c3)=C2N2CCOCC2)cc1` gave D1 PAM 7.1, DRD3 antagonist -0.1, DRD3 agonist 12.4, D1 ag 73.8* and D1 antag 12.6.
CCc1ccccc1NC(=O)CN1C(=O)C2CCCN2c2ccc(S(=O)(=O)N(CC)CC)cc21 (stereo not drawn) was read as D1 PAM -2.6, DRD3 agonist -7.5, D1 ag 5.3 and D1 antag 8.2.
Cn1nnnc1SCCCNCc1ccccc1OCc1ccc(F)cc1 was read as D1 PAM -0.9, DRD3 agonist -26.8, D1 ag 11.1 and D1 antag 5.0.
Screening CN(CC(=O)Nc1ccccc1Cl)C(=O)COC(=O)c1nc(Cl)c(Cl)c(Cl)c1Cl returned D1 PAM 10.5, DRD3 antagonist -67.1*, DRD3 agonist -6.1, D1 ag 2.7 and D1 antag -23.5.
`O=C(NCc1ccc2c(c1)CCN2C(=O)c1ccc(F)cc1)c1cc2ccccc2[nH]1` gave D1 PAM -4.1, DRD3 agonist -5.6, D1 ag 1.2 and D1 antag 4.0.
`Cc1ccc(NC(=O)CN2C(=O)C(c3ccc(F)cc3)=NC23CCCCC3)c(C)c1` gave D1 PAM 2.6, DRD3 agonist 5.1, D1 ag 2.0 and D1 antag 0.2.
For COc1cc(NCc2ccccc2)c2ncn(C(C)C)c2c1 the results were D1 PAM -0.2, DRD3 antagonist 0.7, DRD3 agonist 2.9, D1 ag -1.5 and D1 antag 10.2.
`CN(C)c1ccc(/C=C2/C[N+](C)(C)C/C(=C/c3ccc(N(C)C)cc3)C2=O)cc1` gave DRD3 antagonist -22.8 and DRD3 agonist -21.9.
For Cc1ccc(N2CCN(CCc3nc4cc(NS(C)(=O)=O)ccc4n3C)CC2)cc1 the results were D1 PAM -2.5, DRD3 antagonist 0.0, DRD3 agonist -5.5, D1 ag -0.5 and D1 antag -14.8.
For Cc1ccc(C2CC(=O)NC(SCc3ccccc3)=C2C#N)o1 (stereo not drawn) the results were D1 PAM 2.2, DRD3 antagonist -61.5*, DRD3 agonist -2.6, D1 ag 5.2 and D1 antag 8.6.
`O=C(COc1ccc([N+](=O)[O-])cc1)N1CCC(c2nc3ccccc3s2)CC1` gave D1 PAM -1.1, DRD3 agonist 3.4, D1 ag 6.8 and D1 antag -82.1*.
COc1ccc(Cc2c(C)nn(-c3nc(C)c(C(=O)Nc4cccc(C(C)=O)c4)s3)c2C)cc1 was read as D1 PAM 2.8, DRD3 agonist -6.3, D1 ag 6.9 and D1 antag -5.3.
`COc1ccc(NC(=O)C(C)Sc2cc(-c3ccccc3)nc(C)n2)cc1Cl` (stereo not drawn) gave D1 PAM -1.2, DRD3 agonist 0.3, D1 ag 1.2 and D1 antag -26.8.
Cc1cnc(C=O)c2cccc([N+](=O)[O-])c12 was read as DRD3 antagonist -77.2* and DRD3 agonist -9.0.
`FCCCOc1ccc(CN2CCN(c3ccccc3F)CC2)cc1` gave D1 PAM -2.4, DRD3 antagonist -60.2*, DRD3 agonist -3.4, D1 ag 1.2 and D1 antag -13.6.
`COc1ccc(OCc2nc3ccccc3n2C(C)c2ccccc2)cc1` (stereo not drawn) gave D1 PAM 0.7, DRD3 agonist -1.1, D1 ag 11.9 and D1 antag -17.5.
`CN(CCc1cnn(C)c1)Cc1nc(Cc2ccccc2)no1` gave D1 PAM -0.1, DRD3 antagonist 4.5, DRD3 agonist 12.8, D1 ag 0.4 and D1 antag -10.7.
CCOC(=O)C1(C)CCN1C(=O)c1cccc(OC)c1 (stereo not drawn) was read as DRD3 antagonist 18.4 and DRD3 agonist 8.0.
`c1ccc2c(OCCCCN3CCOCC3)cccc2c1` gave D1 PAM -0.5, DRD3 antagonist -59.7*, DRD3 agonist -11.6, D1 ag 2.2 and D1 antag 0.8.
COc1ccc(N=Nc2nc3ccc(Br)cc3n2C)cc1 was read as D1 PAM 0.9, DRD3 antagonist -22.4, DRD3 agonist -4.5, D1 ag 342.9* and D1 antag 23.6.
Cc1c(C)n(CCc2ccccc2)c2ncnc(NCCCO)c12 was read as D1 PAM -7.2, DRD3 antagonist 23.5, DRD3 agonist 5.7, D1 ag -1.0 and D1 antag -32.1*.
CCC1CCCCN1C(=O)CSc1nnc(-c2ccc(OC)c(OC)c2)o1 (stereo not drawn) was read as D1 PAM 3.6, DRD3 agonist 6.1, D1 ag 1.0 and D1 antag 2.7.
`CCc1ccc(N(CC)C(=O)c2ccc3c(=O)n4c(nc3c2)CCCCC4)cc1` gave D1 PAM -3.6, DRD3 agonist 1.8, D1 ag 13.1 and D1 antag -1.7.
For CN1Cc2cccc3c2C(Cc2ccccc2S3)C1 (stereo not drawn) the results were D1 PAM -1.2, DRD3 antagonist -64.1*, DRD3 agonist -8.7, D1 ag 3.4 and D1 antag -26.6.
`Cc1ccccc1C(=O)Nc1cccc(C(=O)N/N=C/c2cc(Cl)cc([N+](=O)[O-])c2O)c1` gave D1 PAM -1.9, DRD3 antagonist -51.7*, DRD3 agonist -10.9, D1 ag 2.3 and D1 antag 6.4.
`CCC(=O)Oc1ccc2ccccc2c1CNC(=O)c1ccccc1` gave D1 PAM 4.7, DRD3 antagonist -24.2, DRD3 agonist -2.1, D1 ag 1.6 and D1 antag -39.8*.
